High-throughput results (PubChem)
HPGD block: blocks human HPGD enzyme activity; P15428; purified HPGD, NADH fluorescence kinetic, PGE2 substrate; Potency, µM, actives largely listed as inhibitors; 4.3% of 150,000 active; AID 894; active = well fitted inhibition curve with a large enough effect, not every such curve was filed as active; inconclusive = small, poorly fitted or top-dose-only effect, or another doubt; inactive = no such curve, though single readings can be large or run the other way
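20 nM HPGD preincubated 15 min at room temperature with compound in 50 mM Tris-HCl pH 8, 0.01% Tween 20. Started with 1 mM NAD+ and 30 uM prostaglandin E2; NADH fluorescence (360/450 nm) read 5 times over 30-s intervals, last minus first.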
PNC inhibitor: inhibitors of perinucleolar compartment assembly; PC3M PTB-GFP, PNC prevalence imaging, 16 h; active compounds read low; activity change (PNC), negative = inhibition, % at 10 µM; 3.1% of 140,000 active; AID 2417;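 active = readout at or below -70, meaning at least 70% loss of cells showing the perinucleolar compartment, a nuclear body marking cancer cells; inconclusive = readout between -30 and a set limit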
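Compounds are pinned in duplicate onto adhered PC3M cells stably expressing GFP-tagged PTB and incubated 16 h at 37 C. Cells are then fixed, nuclei stained with Hoechst, and PNC-positive cells counted.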
CBFb RUNX1 block: inhibitors of human CBF-beta and RUNX1 interaction | Potency, µM (highest dose often 59.8 µM), most hits filed as inhibitors | 230,000 tested, under 10 active | AlphaScreen CBFb-His/RUNX1-biotin binding, biochemical | Q01196+Q13951
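Room-temperature protein-protein interaction test with 30 nM each of His-tagged CBF-beta and biotinylated RUNX1, 15 min with compound, then 90 min with nickel plus streptavidin beads. Signal read in AlphaScreen mode.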
HTT aggregate: inhibitors of mutant huntingtin aggregate formation in PC12 cells | Potency, µM (doses to about 46.1 µM), usual class: inhibitors | AID 1688 | 1.1% of 220,000 active | PC12 HttQ103-GFP aggregates, Acumen cytometry, 40 h; note: nearly all actives have a fitted effect of over 60% in size
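Multiplexed with ATP-based cell death, this channel scores GFP aggregates in PC12 cells expressing inducible HTTex1-Q103-GFP. Induction used 100 nM tebufenozide; compounds were tested in concentration series.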
HTT cytoprotect: protects HTT-Q103 PC12 cells, measured by ATP; PC12 HTT-Q103 induced, cytoprotection, ATP luminescence, 40 h; Potency, µM (doses to about 56.4 µM), actives largely listed as activators; 0.14% of 230,000 active; AID 1471; note: nearly all actives have a fitted effect of over 45% in size
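Compounds added alongside 100 nM tebufenozide, which induces toxic Q103 huntingtin exon 1-GFP in stable PC12 cells; surviving cells quantified by luminescent ATP measurement. Medium: phenol red-free DMEM, 5% equine and 5% calf serum.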
ALDH1A1 inh: blocks purified human ALDH1A1 activity. P00352. Purified ALDH1A1, NADH fluorescence, propionaldehyde substrate. Potency, µM (doses to about 75.3 µM), hits mostly inhibitors. 7.3% of 220,000 active. AID 1030; active = well fitted inhibition curve with a large enough effect, not every such curve was filed as active; inconclusive = small, poorly fitted or top-dose-only effect, or another doubt; inactive = no such curve, though single readings can be large or run the other way
Numbers stand for hits; 0 = inactive; ? = inconclusive; - = no result shown; [ ] = another dose, or the depositor's remark. An excerpt weighted towards active compounds, which were near 11% of everything screened. Unless noted, calls come from the whole dose curve; as a rule, active = well fitted curve in the direction sought with a large enough effect; inconclusive = small, poorly fitted or top-dose-only effect, or another doubt; inactive = no such curve, though single readings can be large; an effect the other way counts as inactive or inconclusive.

SMILES	HPGD block	PNC inhibitor	CBFb RUNX1 block	HTT aggregate	HTT cytoprotect	ALDH1A1 inh
O=C(NCCc1ccccc1)c1nc2c(nnn2Cc2ccccc2Cl)c(=O)[nH]1	7.9µM	0	0	0	?	0
CN(C)c1cccc(C(=O)Nc2ccc(N3CCOCC3)cc2)c1	0	?	0	?	0	0
O=C(c1ccc(CNS(=O)(=O)c2cccc(C(F)(F)F)c2)cc1)N1CCOCC1	14.1µM	0	0	?	0	?
CC(C)(C)OC(=O)N/N=C/c1cccn1-c1ccc([N+](=O)[O-])cc1	-	-	0	0[9.22 µM]	0[10 µM]	?
COc1ccccc1CNC(=O)C[n+]1ccccc1	0	0	0	0	0	0
O=C(Nc1nc2ccccc2n1Cc1ccc(Cl)cc1)c1ccco1	?	0	0	0	0	0
COc1ccc(NC(=O)/C(C#N)=C/c2ccc(Sc3nncn3C)c([N+](=O)[O-])c2)cc1	-	-	0	0	0	11µM
Cc1[nH]nc2c1C(c1cccnc1)N(c1ccc(Br)cc1)C2=O (configuration not stated)	0	-83	0	0	0[10 µM]	0
Cc1ccc(-c2csc(=Nc3cccnc3)n2CCCn2ccnc2)cc1C	0	0	?	3.55µM	0[10 µM]	?
Cc1cc2cc(CNC(=O)c3cc4ccccc4o3)ccc2n1C	7.1µM	0	0	0	0	?
CC[C@]1(O)CC2CN(CCc3c([nH]c4ccccc34)[C@@](C(=O)OC)(c3cc4c(cc3OC)N(C)[C@H]3[C@@](O)(C(=O)OC)[C@H](OC(C)=O)[C@]5(CC)C=CCN6CC[C@]43[C@@H]65)C2)C1 (some centres not stated)	-	-	-	0	0	-
O=C(Cn1cc(C(F)(F)F)ccc1=O)Nc1ccccc1	-	-	0	0[9.22 µM]	0[10 µM]	-
CCOCCn1c(N2CCN(c3ccccc3)CC2)nc2c1c(=O)n(C)c(=O)n2C	0	?	0	0	0	?
Clc1ccc(CSc2nnc(-c3cccnc3)n2Cc2ccco2)c(Cl)c1	14µM	0	0	0	0	4.5µM
CC(C)(C)c1ccc(S(=O)(=O)N2CCN(CCC#N)CC2)cc1	0	0	0	0	0	?
Cc1coc2c1C(=O)C(=O)c1c-2ccc2c(C)cccc12	-	-	0	0[9.22 µM]	0[10 µM]	-
CCC(C)Sc1nc2c(c(=O)[nH]c(=O)n2C)n1Cc1ccc(Cl)cc1 (configuration not stated)	0	0	0	0	0[10 µM]	8.9µM
